This is a sample that favours compounds with a hit; in the whole collection about 7.3% have one here.
ELG1 genotox = inducers of genotoxicity in HEK293T ELG1-luciferase cells; Potency, µM (series often up to 46 µM), for the others: at the top dose activity change, positive = activation, most hits filed as activators; 330,000 tested, 1.3% active; AID 504466; HEK293T ELG1-luciferase reporter, luminescence, 16 h; note: % of control where 0% means no effect; nearly all actives have a fitted effect of over 60% in size
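DMSO vehicle served as control against compound-treated ELG1-luciferase HEK293T cells; exposure lasted 16 hr at 37 °C and 5% CO2, followed by ONE-Glo luminescence detection after 30 min.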
Luc counter = counter-screen: inhibitors of Kinase-Glo firefly luciferase | Q27757 | Kinase-Glo luciferase, ATP luminescence, 8 min | Potency, µM (doses to about 38.3 µM), without a hit: at the top dose activity change, negative = inhibition, usual class: inhibitors | 200,000 tested, 0.28% active | AID 1379; note: % is set by controls: 0 for no effect and ±100 for the full control effect; nearly all actives have a fitted effect of over 60% in size
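Luminescence was the read-out, taken after 8-minute incubation at ambient temperature. Luciferase turned over luciferin with 10 uM ATP in imidazole pH 7.2 buffer containing KCl, MgCl2, Tween 20 and BSA.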
SMN2 splice enh = increases expression of the SMN2 splice variant | AID 1458 | HEK293 SMN2-luciferase splicing reporter, luminescence, 30-36 h | Potency, µM (titrated, usually from 46.1 µM), inactives show top-dose activity change, positive = activation, most hits filed as activators | 210,000 tested, 2.8% active; note: % of control where 0% means no effect; nearly all actives have a fitted effect of over 55% in size
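qHTS luciferase splicing reporter: luminescence rises when SMN2 exon 7 is included in transfected HEK293 cells. Compound exposure lasted 30-36 h at 37C, with 4.5 mM final sodium butyrate as control, followed by a ONE-Glo read.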
NPC1 prom act = activates the NPC1 promoter; Huh7 NPC1 promoter luciferase reporter, 24 h; Potency, µM (titrated, usually from 9.22 µM), without a hit: at the top dose activation, hits mostly activators; 320,000 tested, 2.4% active; AID 485313; note: % of control where 0% means no effect; nearly all actives have a fitted effect of over 60% in size
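Compounds in DMSO were transferred onto Huh7 NPC1-luciferase reporter cells pre-incubated 2 h; after 24 h at 37 °C, Amplite reagent was dispensed and luminescence recorded 10 min later.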
Rab9 prom act = activators of Rab9 promoter. Huh7 Rab9 promoter-luciferase reporter, luminescence, 24 h. Potency, µM (top dose mostly 9.22 µM), for inactives: top-dose activation, negative = inhibition, hits mostly activators. 320,000 tested, 2.8% active. AID 485297; note: % of control where 0% means no effect; nearly all actives have a fitted effect of over 60% in size
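Luminescence from Amplite-detected luciferase (10 minutes, ambient) reports Rab9 promoter activation. Before that, stable Rab9-luciferase Huh7 cells (1500/well, reduced-serum OP-MEM I plus 10% FBS) were exposed to compound for 24 hours at 37C.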
FLuc counter = counter-screen for miR-21 project: firefly luciferase inhibitors or activators; P08659; purified FLuc, Km substrates, luminescence inhibition; Potency, µM (titrated, usually from 57.5 µM), for the others: at the top dose activity change, negative = inhibition, hits mostly inhibitors; 360,000 tested, 6.9% active; AID 588342;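 note: plate controls were vehicle for no effect and reference inhibitor for full effect; nearly all actives have a fitted effect of over 55% in size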
Target sequence (P08659 whole entry, looked up): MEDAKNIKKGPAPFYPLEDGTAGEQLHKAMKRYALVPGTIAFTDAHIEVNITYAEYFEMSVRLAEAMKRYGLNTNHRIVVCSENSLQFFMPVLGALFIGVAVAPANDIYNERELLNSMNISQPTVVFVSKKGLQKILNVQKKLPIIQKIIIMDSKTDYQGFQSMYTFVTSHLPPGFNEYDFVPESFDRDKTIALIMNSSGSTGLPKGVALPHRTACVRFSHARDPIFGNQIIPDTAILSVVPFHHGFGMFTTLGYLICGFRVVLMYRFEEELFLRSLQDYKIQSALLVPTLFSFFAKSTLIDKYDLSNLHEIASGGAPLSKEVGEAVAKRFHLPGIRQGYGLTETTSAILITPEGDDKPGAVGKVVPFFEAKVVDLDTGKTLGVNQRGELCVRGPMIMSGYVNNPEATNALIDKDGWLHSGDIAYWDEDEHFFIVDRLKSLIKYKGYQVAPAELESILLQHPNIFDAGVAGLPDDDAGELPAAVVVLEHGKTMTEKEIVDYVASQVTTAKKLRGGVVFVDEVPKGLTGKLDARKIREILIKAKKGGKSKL
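Purified P. pyralis luciferase, 10 nM final, with Km-level 10 uM D-luciferin and 10 uM ATP in 50 mM Tris acetate pH 7.5, 10 mM Mg acetate, 0.01% Tween-20, 0.05% BSA; 6-point qHTS titration about 60 µM downward; luminescence read.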
Starred values were filed as active, the others as inactive; u = inconclusive; x = not tested or not shown; [ ] = dose if it differs, or a comment. Calls come from the whole dose curve; as a rule, active = well fitted curve in the direction sought with a large enough effect; inconclusive = small, poorly fitted or top-dose-only effect, or another doubt; inactive = no such curve, though single readings can be large; an effect the other way counts as inactive or inconclusive. Potency is the fitted concentration of half-maximal effect.

SMILES	ELG1 genotox	Luc counter	SMN2 splice enh	NPC1 prom act	Rab9 prom act	FLuc counter
Cc1ccccc1OCc1ccc(-c2nc(C#N)c(N3CCC(C(N)=O)CC3)o2)o1	x	x	x	x	x	-20%
Cc1cccc(/C(N)=N/OC(=O)CCC2CCCCC2)c1	u	-9%	21%	14%	10%	6µM*
Fc1ccc(/C=N/Nc2cc(N3CCOCC3)ncn2)cc1	17%	x	x	u	u	u
CCOC(=O)c1csc(NC(=O)C2=COCCO2)n1	9.2µM*	x	x	2.5µM*	2.8µM*	15µM*
CCOc1ccc(NC(=O)Cn2c(=O)n(CC(=O)NCCc3ccccc3)c(=O)c3sccc32)cc1	x	x	-5%	x	x	-3%
CCOc1ccc(CCNC(=O)c2c3c(nc4ccccc24)C(=O)N(C2CCCCC2)C3)cc1	x	x	x	x	x	-17%
CC(C)CC(=O)Nc1cccc(-c2nc3ccccc3o2)c1	-2%	x	x	-2%	5%	-16%
COc1ccccc1C(=O)Nc1nnc(-c2ccc(F)cc2)s1	14%	x	x	3.2µM*	4.5µM*	4.8µM*
CC1CCN(C(=O)Cn2nnc(-c3cccs3)n2)CC1	u	4%	x	3.5µM*	2.2µM*	u
Cc1ccc(C=C2C(=O)c3ccccc3C2=O)o1	8%	11µM*	-8%[1.84 µM]	2%	1%	0.48µM*
O=c1c2ccccc2oc2ccc(NCCCn3ccnc3)cc12	u	x	x	1.4µM*	1.1µM*	1.7µM*
CCOC(=O)c1sc(-c2ccccc2)cc1NC(=O)Nc1ccccc1	-2%	0%	-10%	-7%	-2%	u
Cc1ccc(NC2Sc3ccccc3NC2=O)cc1 (centres undefined)	u	1%	11µM*	4µM*	1.4µM*	2.1µM*
COc1ccc(NC(=O)Nc2ccc(OC)cc2)cc1	u	-2%	u	2.8µM*	2.2µM*	-22%
O=C(c1csc(Nc2cccc3ccccc23)n1)N1CCCC1	-5%	x	x	1%	0%	-11%
Cc1cc(C(=O)COC(=O)c2ccc(NC(=O)CC#N)cc2)c(C)n1-c1ccc(OC(F)F)cc1	-4%	x	x	x	x	x
COc1ccc(NC(=O)Nc2ccc(C)cc2OC(F)F)cc1OC	-6%	3%	-44%	-5%	-1%	-1%
Cc1cc(/C=C2/SC(=O)NC2=O)c(C)n1-c1ccc(N2CCOCC2)cc1	-1%	0%	-25%	8%	-4%	-6%
CC(=O)c1cccc(NC(=S)NC(=O)c2ccc(Br)cc2)c1	u	2%	u	u	u	-13%
O=P(O)(O)O[C@@H]1O[C@H](CO)[C@@H](O)[C@H](O)[C@@H]1O	x	-3%[7.66 µM]	-2%[9.22 µM]	x	x	x
Fc1ccc(Nc2nc(-c3cccnc3)cs2)cc1	u	3%	13µM*	8%	u	3µM*
O=C1/C(=C/c2ccccn2)SC(=S)N1NS(=O)(=O)c1ccccc1	-2%	1%	-39%	7%	-1%	u
COc1ccc(NC(=O)c2oc3ccccc3c2NC(=O)c2cc(C)cc(C)c2)c(OC)c1	x	x	4%	x	x	2%
CCOC(=O)CNC(=O)c1cc2c(=O)n3cccc(C)c3nc2n1C	x	x	x	x	x	-5%
COc1ccc(-c2cn3c(C)c(C(=O)NC(C)C)sc3n2)cc1	15%	-5%	-4%	24%	u	u
SMILES	ELG1 genotox	Luc counter	SMN2 splice enh	NPC1 prom act	Rab9 prom act	FLuc counter
COc1ccc(OC)c(Cc2nnc(CCC(=O)N3CCCCC3c3nccs3)o2)c1 (centres undefined)	u	0%	x	u	3.5µM*	24µM*
Cc1cc(/C=C2\NC(=S)NC2=O)c(C)n1-c1cccnc1	10%	x	x	21%	u	9.5µM*
CCOc1cc(S(=O)(=O)n2c(C)nc3ccccc32)ccc1F	-14%	2%	-30%	1%	-9%	-1%
Nc1ccc2nc(CCc3ccccc3)[nH]c2c1	15%	-5%	u	20%	u	u
O=C(O)c1ccc(-c2nnc(-c3cccc(Br)c3)o2)cc1	u	x	x	1.4µM*	1.6µM*	11µM*
Cc1cccc(NC(=O)C(=O)c2cc(C)n(-c3ccccc3)c2C)c1C	x	x	x	x	x	-2%
COc1cccc(C(=O)Nc2cccc(-c3cn4c(C)csc4n3)c2)c1OC	x	x	x	x	x	7.6µM*
CCC(=O)Nc1cccc(NC(=S)NC(=O)c2cc3ccccc3o2)c1	23µM*	-6%	2.8µM*	1.1µM*	1.1µM*	0.6µM*
N/C(=N\OC(=O)CCC1CCCC1)c1ccc(Cl)cc1	u	x	x	13%	3%	21µM*
Cc1ccc(-c2ccc(/C=N/NC(N)=S)o2)cc1	12%	x	x	u	u	6.7µM*
Oc1c(Br)cc(C2N=C(c3ccccc3)NO2)cc1Br (centres undefined)	19%	-5%	-20%	18%	8%	17µM*
Cc1cccc(-c2nc3ccccc3c(=O)[nH]2)c1	u	x	x	2.8µM*	3.2µM*	11µM*
O=C1CCC/C(=N/NC(=O)c2sc3ccccc3c2Cl)C1	12%	x	x	u	u	15µM*
Cc1ccc(CSCc2ccc(C(=O)NCCc3ccc(Cl)cc3)o2)cc1	x	x	x	x	x	-11%
c1ccc2c(c1)Cc1cc(CN3CCOCC3)ccc1-2	u	4%	14µM*	4µM*	u	9.5µM*
CCOC(=O)C1CCN(C(C(=O)Nc2ccc3c(c2)OCCO3)c2ccccc2)CC1 (centres undefined)	-2%	0%	-16%	0%	-1%	-2%
O=C(Nc1ccc(NC(=O)c2ccco2)cc1)c1ccc2c(c1)OCCO2	u	-8%	7%	-5%	-17%	u
CCc1nc(SC)ncc1C(=O)N1CCN(c2cc(C)ccc2C)CC1	x	x	x	x	x	23%
O=C(O)c1cc(N=Cc2c(O)c3ccccc3oc2=O)ccc1O	-7%	x	x	-3%	-5%	7.6µM*
CCOC(=O)c1ccc(N2C(=O)c3n[nH]c(-c4ccco4)c3C2c2ccc(OCC)cc2)cc1 (centres undefined)	x	x	2%	x	x	-8%
COc1ccc(OC)c(NC(=O)C2CCCN(S(=O)(=O)c3ccc4[nH]c(=O)ccc4c3)C2)c1 (centres undefined)	x	x	x	x	x	3%
C=CCn1c(C)cc(C(=O)Cn2ncc(Cl)c(Cl)c2=O)c1C	-15%	-4%	u	-16%	-25%	5.4µM*
COc1cc(/C(C)=N/Nc2ccc(C(=O)O)cc2)cc(OC)c1OC	u	2%	16µM*	u	u	u
CCOc1cccc(-c2nc3ccccc3c(=O)o2)c1	x	x	u	x	x	5.4µM*
CCOC(=O)c1cccc(C(=O)Nc2nc3ccc(OC)cc3s2)n1	-6%	-2%	11µM*	2.2µM*	1.6µM*	0.48µM*
O=C(N/N=C1\CCc2ccccc21)c1ccccc1O	u	10µM*	1.1µM*	0.63µM*	0.79µM*	1.7µM*
CCS(=O)(=O)c1nc(S(=O)(=O)c2ccc(C)cc2)c(NCc2ccccc2Cl)s1	x	x	-3%	x	x	0%

Source: PubChem
